Laboratory results published in the supplement of paper PMC11732987, “Enantioselective OTUD7B fragment discovery through chemoproteomics screening and high-throughput optimisation” (Communications Chemistry, 2025).

Tests used:
Assay in all cases: log2 ratio of Biotin-Ahx-Ub-VS probe labelling (fragment/DMSO); higher = less target engagement (more negative = stronger competition), active = hit call of the paper (q ≤ 0.05, log2 ratio ≤ -1)
Settings in all cases: compound concentration: 200 uM; treatment time: 3 h
USP34 = USP34 (UniProt Q70CQ2)
How it was run: (§1)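 Average log2 ratios of fragment over vehicle were obtained by unpaired t-test from global-median-normalised Spectronaut label-free quantities. Proteins with ≥2 unique peptides were included. HEK293T lysate (495 µg per sample) was treated in triplicate with fragment at 200 µM or vehicle for 3 h, then with Biotin-Ahx-Ub-VS at 0.5 µM final for 1 h, and labelled DUBs were NeutrAvidin-enriched and run by diaPASEF LC-MS/MS.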

USP36 = biological target: T1, USP36 (UniProt Q9P275)
T1 sequence (whole entry): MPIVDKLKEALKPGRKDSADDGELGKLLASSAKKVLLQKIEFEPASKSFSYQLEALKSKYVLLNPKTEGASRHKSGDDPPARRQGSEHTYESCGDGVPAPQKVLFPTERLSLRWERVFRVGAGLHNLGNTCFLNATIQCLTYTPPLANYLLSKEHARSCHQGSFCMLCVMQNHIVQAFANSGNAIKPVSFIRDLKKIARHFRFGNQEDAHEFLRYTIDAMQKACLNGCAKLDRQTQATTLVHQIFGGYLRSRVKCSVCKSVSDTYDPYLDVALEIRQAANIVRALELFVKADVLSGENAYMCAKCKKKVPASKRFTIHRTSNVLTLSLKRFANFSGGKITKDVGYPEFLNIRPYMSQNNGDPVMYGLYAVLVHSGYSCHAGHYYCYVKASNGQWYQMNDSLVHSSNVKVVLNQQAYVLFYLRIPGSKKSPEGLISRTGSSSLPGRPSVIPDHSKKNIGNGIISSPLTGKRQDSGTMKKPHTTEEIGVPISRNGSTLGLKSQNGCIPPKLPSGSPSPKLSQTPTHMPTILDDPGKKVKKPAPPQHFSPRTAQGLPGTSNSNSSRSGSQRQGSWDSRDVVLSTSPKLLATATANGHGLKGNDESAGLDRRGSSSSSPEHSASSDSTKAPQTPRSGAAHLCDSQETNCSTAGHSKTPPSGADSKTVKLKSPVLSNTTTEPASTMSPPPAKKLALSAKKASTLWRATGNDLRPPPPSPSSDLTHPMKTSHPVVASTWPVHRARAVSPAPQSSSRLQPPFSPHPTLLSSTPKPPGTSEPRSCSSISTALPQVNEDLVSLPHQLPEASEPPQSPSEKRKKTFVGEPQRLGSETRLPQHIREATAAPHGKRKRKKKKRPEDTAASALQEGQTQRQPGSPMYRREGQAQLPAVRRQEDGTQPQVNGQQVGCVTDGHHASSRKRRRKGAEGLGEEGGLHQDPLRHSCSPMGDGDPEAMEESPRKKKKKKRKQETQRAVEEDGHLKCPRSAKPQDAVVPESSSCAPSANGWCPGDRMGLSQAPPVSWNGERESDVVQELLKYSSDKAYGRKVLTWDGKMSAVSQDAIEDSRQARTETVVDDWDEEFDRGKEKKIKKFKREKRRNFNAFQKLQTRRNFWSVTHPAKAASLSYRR
How it was run: as §1

USP38 = biological target: T2, USP38 (UniProt Q8NB14)
T2 sequence (whole entry): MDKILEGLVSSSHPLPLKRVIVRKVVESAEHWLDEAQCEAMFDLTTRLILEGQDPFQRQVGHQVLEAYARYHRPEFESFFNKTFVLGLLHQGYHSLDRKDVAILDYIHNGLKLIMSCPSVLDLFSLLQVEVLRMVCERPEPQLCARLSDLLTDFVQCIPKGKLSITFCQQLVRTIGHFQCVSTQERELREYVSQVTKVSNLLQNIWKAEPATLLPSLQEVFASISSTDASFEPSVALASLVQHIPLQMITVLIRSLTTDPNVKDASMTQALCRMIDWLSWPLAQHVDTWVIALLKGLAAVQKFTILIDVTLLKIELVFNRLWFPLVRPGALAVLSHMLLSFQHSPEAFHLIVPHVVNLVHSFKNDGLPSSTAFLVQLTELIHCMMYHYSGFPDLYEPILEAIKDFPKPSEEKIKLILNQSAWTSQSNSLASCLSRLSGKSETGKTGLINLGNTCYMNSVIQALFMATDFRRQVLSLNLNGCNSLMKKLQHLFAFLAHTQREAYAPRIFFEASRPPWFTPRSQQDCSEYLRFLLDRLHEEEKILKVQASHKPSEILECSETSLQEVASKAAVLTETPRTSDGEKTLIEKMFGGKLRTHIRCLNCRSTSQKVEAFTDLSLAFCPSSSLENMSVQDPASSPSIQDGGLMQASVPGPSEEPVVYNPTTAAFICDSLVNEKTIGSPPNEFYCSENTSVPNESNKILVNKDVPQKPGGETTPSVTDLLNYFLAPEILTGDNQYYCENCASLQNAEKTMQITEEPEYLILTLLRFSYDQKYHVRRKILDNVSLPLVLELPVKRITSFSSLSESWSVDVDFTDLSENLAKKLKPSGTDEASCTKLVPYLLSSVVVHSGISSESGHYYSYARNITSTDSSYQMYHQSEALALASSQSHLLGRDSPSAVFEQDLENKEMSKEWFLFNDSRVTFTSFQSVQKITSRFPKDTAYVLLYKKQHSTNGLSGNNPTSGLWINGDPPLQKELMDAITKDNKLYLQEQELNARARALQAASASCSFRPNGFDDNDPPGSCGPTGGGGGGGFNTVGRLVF
How it was run: as §1

USP39 = biological target: T3, USP39 (UniProt Q53GS9)
T3 sequence (whole entry): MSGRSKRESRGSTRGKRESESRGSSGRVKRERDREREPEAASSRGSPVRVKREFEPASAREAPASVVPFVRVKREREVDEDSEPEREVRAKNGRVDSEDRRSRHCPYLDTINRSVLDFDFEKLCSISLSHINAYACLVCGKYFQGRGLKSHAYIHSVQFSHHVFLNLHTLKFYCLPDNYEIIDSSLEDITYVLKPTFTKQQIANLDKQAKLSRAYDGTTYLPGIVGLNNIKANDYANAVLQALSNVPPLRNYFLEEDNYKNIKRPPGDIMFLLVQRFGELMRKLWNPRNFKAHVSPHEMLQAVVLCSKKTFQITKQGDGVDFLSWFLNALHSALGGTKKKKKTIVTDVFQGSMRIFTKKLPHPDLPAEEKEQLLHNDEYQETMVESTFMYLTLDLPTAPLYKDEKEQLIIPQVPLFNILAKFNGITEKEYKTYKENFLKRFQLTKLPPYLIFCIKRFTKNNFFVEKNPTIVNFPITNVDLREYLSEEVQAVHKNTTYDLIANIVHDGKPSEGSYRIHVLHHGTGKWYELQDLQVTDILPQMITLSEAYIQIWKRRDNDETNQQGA
How it was run: as §1

USP4 = biological target: T4, USP4 (UniProt Q13107)
T4 sequence (whole entry): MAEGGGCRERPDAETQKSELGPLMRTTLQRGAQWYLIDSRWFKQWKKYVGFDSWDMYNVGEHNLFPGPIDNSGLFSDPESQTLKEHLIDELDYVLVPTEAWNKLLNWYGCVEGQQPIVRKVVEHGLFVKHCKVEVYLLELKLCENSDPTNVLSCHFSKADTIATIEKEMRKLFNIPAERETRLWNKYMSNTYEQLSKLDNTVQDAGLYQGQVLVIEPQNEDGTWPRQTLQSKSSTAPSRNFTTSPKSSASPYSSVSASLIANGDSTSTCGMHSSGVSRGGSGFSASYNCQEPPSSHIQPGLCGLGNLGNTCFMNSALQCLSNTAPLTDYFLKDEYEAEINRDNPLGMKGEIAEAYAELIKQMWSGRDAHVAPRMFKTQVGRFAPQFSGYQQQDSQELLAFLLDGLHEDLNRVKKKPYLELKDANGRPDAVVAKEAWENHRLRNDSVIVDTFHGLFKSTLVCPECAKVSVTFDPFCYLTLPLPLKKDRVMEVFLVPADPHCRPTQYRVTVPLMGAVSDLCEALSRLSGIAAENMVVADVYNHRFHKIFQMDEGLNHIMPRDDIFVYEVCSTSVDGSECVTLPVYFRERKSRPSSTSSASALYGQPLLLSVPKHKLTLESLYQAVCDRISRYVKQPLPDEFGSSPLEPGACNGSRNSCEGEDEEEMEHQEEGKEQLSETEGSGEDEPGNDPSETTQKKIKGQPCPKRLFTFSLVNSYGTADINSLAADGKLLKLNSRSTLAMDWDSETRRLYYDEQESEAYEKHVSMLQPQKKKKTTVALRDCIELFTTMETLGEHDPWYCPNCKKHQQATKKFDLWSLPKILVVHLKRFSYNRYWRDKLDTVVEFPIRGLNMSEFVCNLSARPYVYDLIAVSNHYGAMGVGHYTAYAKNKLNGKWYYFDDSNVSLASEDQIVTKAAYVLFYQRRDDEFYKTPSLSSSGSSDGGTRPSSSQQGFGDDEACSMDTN
How it was run: as §1

Measured: log2 ratio of Biotin-Ahx-Ub-VS probe labelling

USP34, sequence (Q70CQ2 whole entry, the tested form may be a part): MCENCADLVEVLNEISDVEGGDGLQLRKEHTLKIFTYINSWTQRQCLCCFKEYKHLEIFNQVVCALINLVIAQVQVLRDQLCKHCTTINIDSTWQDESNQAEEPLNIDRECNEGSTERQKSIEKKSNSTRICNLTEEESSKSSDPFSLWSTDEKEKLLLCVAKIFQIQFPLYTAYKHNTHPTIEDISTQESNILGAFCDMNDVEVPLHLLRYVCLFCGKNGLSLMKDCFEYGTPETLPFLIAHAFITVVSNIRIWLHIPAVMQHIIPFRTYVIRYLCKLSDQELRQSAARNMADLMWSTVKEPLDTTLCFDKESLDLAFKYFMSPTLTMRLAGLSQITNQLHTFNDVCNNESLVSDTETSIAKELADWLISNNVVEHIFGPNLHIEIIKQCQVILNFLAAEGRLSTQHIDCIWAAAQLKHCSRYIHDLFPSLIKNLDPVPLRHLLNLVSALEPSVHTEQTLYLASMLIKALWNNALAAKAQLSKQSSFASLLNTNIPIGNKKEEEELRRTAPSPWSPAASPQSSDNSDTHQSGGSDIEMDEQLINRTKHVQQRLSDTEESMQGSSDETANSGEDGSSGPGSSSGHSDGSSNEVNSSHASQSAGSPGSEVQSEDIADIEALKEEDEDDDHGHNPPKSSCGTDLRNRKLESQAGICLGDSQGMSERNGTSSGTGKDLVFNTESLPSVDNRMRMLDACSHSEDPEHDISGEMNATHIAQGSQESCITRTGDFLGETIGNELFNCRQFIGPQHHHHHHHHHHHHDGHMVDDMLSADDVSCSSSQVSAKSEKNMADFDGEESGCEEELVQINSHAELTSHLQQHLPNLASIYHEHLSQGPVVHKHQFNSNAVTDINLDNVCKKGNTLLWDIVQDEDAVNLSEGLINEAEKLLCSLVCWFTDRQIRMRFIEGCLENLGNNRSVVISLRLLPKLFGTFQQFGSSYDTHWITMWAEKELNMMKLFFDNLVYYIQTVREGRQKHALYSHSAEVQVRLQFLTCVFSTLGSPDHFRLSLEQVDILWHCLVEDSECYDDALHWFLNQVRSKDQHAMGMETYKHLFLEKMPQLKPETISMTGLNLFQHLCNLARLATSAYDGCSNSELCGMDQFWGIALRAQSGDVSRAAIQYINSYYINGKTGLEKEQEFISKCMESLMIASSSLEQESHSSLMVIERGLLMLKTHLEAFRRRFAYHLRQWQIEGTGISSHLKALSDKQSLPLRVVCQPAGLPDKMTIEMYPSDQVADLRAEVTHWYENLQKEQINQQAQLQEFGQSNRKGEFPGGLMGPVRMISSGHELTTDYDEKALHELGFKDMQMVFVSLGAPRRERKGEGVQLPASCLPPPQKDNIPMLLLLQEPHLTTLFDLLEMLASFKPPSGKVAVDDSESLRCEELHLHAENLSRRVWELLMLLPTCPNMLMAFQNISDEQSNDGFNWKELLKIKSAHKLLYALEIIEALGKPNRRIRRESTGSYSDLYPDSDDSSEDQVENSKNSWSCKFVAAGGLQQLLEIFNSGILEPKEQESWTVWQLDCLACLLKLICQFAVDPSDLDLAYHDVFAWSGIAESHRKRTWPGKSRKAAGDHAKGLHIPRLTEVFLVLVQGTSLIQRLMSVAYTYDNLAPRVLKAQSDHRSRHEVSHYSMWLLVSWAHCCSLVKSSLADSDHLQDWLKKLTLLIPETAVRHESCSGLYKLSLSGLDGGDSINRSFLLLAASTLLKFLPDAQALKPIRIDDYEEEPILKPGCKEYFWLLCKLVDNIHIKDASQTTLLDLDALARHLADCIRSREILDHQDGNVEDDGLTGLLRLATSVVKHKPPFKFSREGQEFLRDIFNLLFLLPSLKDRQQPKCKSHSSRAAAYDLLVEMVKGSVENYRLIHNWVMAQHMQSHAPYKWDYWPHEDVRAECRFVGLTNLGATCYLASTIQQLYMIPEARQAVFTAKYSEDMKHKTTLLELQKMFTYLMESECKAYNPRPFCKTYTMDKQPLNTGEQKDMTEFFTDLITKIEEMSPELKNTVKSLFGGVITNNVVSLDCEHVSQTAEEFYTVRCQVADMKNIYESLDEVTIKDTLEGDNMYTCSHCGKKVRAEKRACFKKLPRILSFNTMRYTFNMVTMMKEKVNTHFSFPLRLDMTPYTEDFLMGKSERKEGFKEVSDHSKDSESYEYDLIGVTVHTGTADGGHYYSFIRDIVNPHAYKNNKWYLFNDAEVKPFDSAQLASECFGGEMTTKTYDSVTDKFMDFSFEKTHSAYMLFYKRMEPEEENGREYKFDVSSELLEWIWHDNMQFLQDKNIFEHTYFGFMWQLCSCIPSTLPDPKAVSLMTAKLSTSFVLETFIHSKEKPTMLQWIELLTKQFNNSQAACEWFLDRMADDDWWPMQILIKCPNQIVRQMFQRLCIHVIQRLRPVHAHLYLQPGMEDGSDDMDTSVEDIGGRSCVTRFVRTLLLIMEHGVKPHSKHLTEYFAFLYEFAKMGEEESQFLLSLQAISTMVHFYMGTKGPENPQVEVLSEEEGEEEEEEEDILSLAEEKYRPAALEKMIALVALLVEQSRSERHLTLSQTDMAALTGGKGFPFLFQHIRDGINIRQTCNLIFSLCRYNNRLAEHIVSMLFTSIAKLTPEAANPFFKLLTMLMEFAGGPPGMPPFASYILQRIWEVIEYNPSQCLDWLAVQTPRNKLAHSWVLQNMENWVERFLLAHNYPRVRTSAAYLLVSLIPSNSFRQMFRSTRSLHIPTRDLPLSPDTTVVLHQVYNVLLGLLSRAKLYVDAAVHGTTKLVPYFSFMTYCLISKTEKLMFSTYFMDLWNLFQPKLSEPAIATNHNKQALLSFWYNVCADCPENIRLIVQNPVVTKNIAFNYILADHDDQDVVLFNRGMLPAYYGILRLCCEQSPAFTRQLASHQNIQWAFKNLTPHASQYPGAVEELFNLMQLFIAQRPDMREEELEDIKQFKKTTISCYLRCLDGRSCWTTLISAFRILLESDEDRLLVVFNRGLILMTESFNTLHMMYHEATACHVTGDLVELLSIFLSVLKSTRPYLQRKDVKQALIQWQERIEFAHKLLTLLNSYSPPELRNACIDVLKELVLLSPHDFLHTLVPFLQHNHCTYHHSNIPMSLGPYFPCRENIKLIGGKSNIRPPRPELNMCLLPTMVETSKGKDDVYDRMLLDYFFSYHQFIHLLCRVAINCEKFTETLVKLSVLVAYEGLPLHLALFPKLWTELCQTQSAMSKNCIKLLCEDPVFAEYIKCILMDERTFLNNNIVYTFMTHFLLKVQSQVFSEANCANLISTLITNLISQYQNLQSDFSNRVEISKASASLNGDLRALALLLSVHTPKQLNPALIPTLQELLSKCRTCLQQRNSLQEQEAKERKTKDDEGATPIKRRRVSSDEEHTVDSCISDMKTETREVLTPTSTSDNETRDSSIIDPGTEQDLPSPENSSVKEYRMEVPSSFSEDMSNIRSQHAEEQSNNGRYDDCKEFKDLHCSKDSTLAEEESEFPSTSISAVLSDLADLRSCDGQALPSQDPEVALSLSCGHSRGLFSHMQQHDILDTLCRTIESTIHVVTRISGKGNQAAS

Cc1n[nH]c(=O)c2c(NC(=O)CCl)oc(C)c12
inactive: USP34 -0.107 | USP36 0.103 | USP38 0.0131 | USP39 0.082 | USP4 0.0593
